Calls of active or inactive are those of the source.
Experiments:
[1] = binders of probe aFSTL3 on microarray, primary screen, stem cell growth factor project, biochemical, small-molecule microarray, fluorescence 635/667 (AID 1064); details: higher = more signal;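 further: measures binding of the biotinylated anti-FSTL3 antibody to printed compounds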
[2] = binders from COS7 lysate, DM2A8 probe, primary screen, torsin A project, cell lysate, small-molecule microarray, fluorescence 635/667 (AID 1065); details: higher = more signal, COS7 lysate expressing mutant human TOR1A
[3] = binders of probe aFGF2 on microarray, primary screen, stem cell growth factor project, biochemical, small-molecule microarray, fluorescence 635/667 (AID 1067); details: higher = more signal;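 further: measures binding of biotinylated aFGF2 protein to printed compounds on slides; z-score merges feature fluorescence and signal-to-noise across triplicate slides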
[4] = binders of probe aFGF10 on microarray, primary screen, stem cell growth factor project, biochemical, small-molecule microarray, fluorescence 635/667 (AID 1071); details: higher = more signal;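 further: score merges 667 nm spot intensity and signal to noise from triplicate slides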
[5] = biological target: Neurogenic locus notch homolog protein 2 (Homo sapiens) (UniProt Q04721); assay: Notch2 binders on small-molecule microarrays, primary screen, biochemical, small-molecule microarray, 635 nm fluorescence, stem cell growth factors (AID 1073); details: Notch2 binding, higher = more signal
[6] = biological target: Pro-neuregulin-1, membrane-bound isoform (Homo sapiens) (UniProt Q02297); assay: NRG1 binders on small-molecule microarrays, primary screen, psychiatric disease protein project, biochemical, small-molecule microarray, fluorescence 635/667 (AID 1075); details: NRG1 binding, 635 nm fluorescence, higher = more signal;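 further: score combines 667 nm spot fluorescence with signal to noise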
[7] = test system: Neuregulin-1 EGF-like domain; assay: binders of neuregulin-1 EGF-like domain, primary screen, biochemical, small-molecule microarray, 635 nm fluorescence (AID 1081); details: small-molecule microarray binding, higher = more signal;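 further: binding of the protein to compounds printed on small-molecule microarray slides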
[8] = FRG1 promoter luciferase signal modulators, primary screen, FRG1 inhibition for FSHD, cell-based, C2C12 myotubes, firefly/Renilla luciferase, luminescence (AID 1084); details: higher = more signal, called active from +8 up or from −8 down
[9] = binders of probe aFST on microarray, primary screen, stem cell growth factor project, biochemical, small-molecule microarray, fluorescence 635/667 (AID 1086); details: higher = more signal;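 further: score merges 667 nm fluorescence with signal-to-noise of each printed compound spot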
[10] = binders of probe aHhip on microarray, primary screen, stem cell growth factor project, biochemical, small-molecule microarray, fluorescence 635/667 (AID 1087); details: higher = more signal;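 further: score merges spot fluorescence at 667nm with spot signal to noise ratio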
[11] = test system: PRMT1 (protein arginine N-methyltransferase 1); assay: PRMT1 binders on small-molecule microarrays, primary screen, biochemical, small-molecule microarray, 635 nm fluorescence (AID 1088); details: small-molecule microarray binding, higher = more signal;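 further: binding of Prmt1 protein to compounds spotted on small-molecule microarray slides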
[12] = yeast growth modulation, basal conditions, primary screen, YJM789 clinical isolate, OD600, 24 h (AID 1089);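 further: growth of clinical yeast isolate S. cerevisiae YJM 789 seeded 1000 cells per well; test concentration not given here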; details: S. cerevisiae YJM789 growth, higher = more signal, called active from +8 up or from −8 down
[13] = fission yeast growth modulation, primary screen, strain 972, OD600, 24 h, no modulator (AID 1090);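 further: basal condition with compound alone and no growth modifier present; test concentration not given here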; details: S. pombe 972 growth, higher = more signal, called active from +8 up or from −8 down
[14] = S. cerevisiae growth modulation with rapamycin, primary screen, strain BY4716, OD600, 96 h (AID 1091); details: higher = more signal, called active from +8 up or from −8 down; further: test concentration not given here
[15] = biological target: Torsin-1A-interacting protein 2 (Homo sapiens) (UniProt Q8NFQ8); assay: LULL1 binders on small-molecule microarray, primary screen, cell lysate, human LULL1 lysate, 635/667 nm fluorescence (AID 1092); details: hLULL1 lysate binding, 635 nm fluorescence, higher = more signal;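 further: probe is lysate of COS7 cells overexpressing human LULL1; score merges per-feature 667 nm fluorescence with signal-to-noise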
[16] = E. coli growth modulation, two-sided OD650, primary screen, E. coli filamentation project, strain DRC41, 24 h (AID 1093); details: OD650, 24 h, higher = more signal, called active from +8 up or from −8 down;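 further: MC1000 strain lacking acrAB efflux and sulA so SOS filamentation is blocked; test concentration not given here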
[17] = small-molecule microarray binders of probe aLefty2, primary screen, biochemical, biotinylated probe, 635/667 nm fluorescence (AID 1094); details: higher = more signal;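 further: score merges spot fluorescence near 667 nm with spot signal-to-noise ratio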
[18] = test system: Noggin (protein binding on small-molecule microarray); assay: Noggin binders on small-molecule microarray, primary screen, biochemical, 635/667 nm fluorescence (AID 1095); details: 635 nm fluorescence, higher = more signal;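 further: score merges 667 nm feature fluorescence with signal to noise over triplicate slides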
[19] = biological target: Neurogenic locus notch homolog protein 3 (Homo sapiens) (UniProt Q9UM47); assay: NOTCH3 binders on small-molecule microarray, primary screen, biochemical, 635/667 nm fluorescence (AID 1096); details: NOTCH3 binding, 635 nm fluorescence, higher = more signal
[20] = small-molecule microarray binders of probe aEGFR, primary screen, biochemical, biotinylated probe, 635/667 nm fluorescence (AID 1097); details: higher = more signal;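 further: probe is a biotinylated anti-EGFR antibody binding compounds printed on slides; score combines fluorescence near 667 nm and signal to noise of each spot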

Chain of Torsin-1A-interacting protein 2 (Homo sapiens) (Q8NFQ8 whole entry, looked up): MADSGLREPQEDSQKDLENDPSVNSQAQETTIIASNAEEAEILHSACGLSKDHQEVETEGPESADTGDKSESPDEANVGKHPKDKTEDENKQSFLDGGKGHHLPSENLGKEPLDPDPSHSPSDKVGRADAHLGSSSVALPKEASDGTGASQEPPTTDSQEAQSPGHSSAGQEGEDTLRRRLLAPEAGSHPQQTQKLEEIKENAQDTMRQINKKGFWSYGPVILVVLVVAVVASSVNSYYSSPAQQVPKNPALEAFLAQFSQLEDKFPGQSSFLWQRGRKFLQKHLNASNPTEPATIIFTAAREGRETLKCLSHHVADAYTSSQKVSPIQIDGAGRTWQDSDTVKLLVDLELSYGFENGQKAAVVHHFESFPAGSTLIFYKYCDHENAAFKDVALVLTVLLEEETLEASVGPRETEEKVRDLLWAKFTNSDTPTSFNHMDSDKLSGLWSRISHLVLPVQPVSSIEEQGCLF
Chain of Pro-neuregulin-1, membrane-bound isoform (Homo sapiens) (Q02297 whole entry, looked up, the tested form may be a part, canonical isoform): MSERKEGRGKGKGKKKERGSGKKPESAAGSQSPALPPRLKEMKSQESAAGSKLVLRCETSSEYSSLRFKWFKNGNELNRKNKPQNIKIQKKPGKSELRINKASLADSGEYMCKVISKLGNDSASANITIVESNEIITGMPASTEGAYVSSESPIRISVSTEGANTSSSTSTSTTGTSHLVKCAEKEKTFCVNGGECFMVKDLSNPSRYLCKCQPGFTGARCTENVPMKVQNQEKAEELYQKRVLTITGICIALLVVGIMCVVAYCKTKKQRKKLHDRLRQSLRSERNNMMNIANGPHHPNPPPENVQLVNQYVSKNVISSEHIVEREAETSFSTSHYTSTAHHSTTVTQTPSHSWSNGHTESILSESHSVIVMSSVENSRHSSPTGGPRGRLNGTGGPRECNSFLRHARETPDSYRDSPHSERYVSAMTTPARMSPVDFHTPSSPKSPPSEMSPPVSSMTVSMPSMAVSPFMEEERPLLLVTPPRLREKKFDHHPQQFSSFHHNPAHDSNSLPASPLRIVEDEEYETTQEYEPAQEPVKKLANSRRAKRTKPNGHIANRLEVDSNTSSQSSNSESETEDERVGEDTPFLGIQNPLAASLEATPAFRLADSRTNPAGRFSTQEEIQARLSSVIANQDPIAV
Chain of Neurogenic locus notch homolog protein 2 (Homo sapiens) (Q04721 whole entry, looked up, canonical isoform): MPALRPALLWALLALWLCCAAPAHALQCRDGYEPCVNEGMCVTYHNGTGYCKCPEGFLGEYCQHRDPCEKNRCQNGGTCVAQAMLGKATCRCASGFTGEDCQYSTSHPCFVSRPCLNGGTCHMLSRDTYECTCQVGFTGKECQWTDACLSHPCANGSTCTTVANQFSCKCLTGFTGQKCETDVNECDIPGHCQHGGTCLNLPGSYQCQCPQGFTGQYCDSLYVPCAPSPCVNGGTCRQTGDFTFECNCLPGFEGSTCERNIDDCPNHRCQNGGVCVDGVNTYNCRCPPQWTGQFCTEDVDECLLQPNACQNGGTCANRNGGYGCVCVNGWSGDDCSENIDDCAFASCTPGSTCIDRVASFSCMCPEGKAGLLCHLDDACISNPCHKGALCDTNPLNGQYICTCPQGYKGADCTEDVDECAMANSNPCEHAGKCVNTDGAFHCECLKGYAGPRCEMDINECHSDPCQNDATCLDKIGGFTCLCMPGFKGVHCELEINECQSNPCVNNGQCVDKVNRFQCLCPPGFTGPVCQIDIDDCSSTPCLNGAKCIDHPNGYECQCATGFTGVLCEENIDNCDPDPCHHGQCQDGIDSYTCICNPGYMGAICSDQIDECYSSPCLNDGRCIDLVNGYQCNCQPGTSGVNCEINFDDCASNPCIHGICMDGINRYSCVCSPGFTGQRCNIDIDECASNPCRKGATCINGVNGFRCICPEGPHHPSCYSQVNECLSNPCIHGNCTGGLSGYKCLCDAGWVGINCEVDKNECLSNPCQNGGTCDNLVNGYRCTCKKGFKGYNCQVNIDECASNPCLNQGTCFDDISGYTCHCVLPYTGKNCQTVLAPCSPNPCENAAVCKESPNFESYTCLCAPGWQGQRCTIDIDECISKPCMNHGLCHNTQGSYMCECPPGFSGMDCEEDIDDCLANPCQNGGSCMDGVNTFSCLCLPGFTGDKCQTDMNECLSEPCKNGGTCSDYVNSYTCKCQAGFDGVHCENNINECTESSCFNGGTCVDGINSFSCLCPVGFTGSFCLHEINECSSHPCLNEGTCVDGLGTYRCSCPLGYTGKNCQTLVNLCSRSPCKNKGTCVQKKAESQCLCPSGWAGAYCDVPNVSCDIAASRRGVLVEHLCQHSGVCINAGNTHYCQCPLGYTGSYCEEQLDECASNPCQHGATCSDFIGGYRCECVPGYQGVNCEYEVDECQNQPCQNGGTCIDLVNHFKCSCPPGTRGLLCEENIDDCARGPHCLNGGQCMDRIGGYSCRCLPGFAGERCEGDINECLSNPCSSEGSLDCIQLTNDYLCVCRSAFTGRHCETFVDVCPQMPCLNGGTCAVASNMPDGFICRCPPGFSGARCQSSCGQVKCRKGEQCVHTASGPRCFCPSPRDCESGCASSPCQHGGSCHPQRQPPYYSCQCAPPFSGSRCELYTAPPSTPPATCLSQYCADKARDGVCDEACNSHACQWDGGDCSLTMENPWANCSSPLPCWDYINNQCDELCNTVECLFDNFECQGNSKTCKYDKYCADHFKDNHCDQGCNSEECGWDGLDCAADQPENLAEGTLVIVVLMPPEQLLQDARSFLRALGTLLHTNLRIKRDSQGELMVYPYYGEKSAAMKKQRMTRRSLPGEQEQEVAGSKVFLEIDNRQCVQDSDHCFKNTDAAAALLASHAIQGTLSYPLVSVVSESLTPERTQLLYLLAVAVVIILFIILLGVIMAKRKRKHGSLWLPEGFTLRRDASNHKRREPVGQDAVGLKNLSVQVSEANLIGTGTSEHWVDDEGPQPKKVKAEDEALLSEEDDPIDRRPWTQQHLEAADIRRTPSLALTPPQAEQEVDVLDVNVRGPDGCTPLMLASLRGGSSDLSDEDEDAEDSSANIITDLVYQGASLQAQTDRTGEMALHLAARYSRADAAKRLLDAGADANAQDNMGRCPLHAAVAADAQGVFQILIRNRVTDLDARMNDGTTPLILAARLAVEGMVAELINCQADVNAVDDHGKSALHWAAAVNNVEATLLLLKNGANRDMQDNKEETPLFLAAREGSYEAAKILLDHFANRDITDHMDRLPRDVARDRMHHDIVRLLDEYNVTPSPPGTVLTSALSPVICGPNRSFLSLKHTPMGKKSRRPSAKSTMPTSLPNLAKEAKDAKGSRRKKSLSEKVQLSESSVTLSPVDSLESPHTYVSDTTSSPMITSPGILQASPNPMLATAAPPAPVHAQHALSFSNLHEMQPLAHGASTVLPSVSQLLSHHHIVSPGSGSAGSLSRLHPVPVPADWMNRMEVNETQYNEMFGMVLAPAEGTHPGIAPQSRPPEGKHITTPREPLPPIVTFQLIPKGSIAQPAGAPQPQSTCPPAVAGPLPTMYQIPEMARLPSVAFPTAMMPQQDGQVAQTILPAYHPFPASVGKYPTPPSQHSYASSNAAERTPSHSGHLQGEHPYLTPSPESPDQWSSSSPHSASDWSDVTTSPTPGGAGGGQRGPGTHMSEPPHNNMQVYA

SMILES	composite z-score [1]	composite z-score [2]	composite z-score [3]	composite z-score [4]	composite z-score [5]	composite z-score [6]	composite z-score [7]	z-score [8]	composite z-score [9]	composite z-score [10]	composite z-score [11]	z-score [12]	z-score [13]	z-score [14]	composite z-score [15]	z-score [16]	composite z-score [17]	composite z-score [18]	composite z-score [19]	composite z-score [20]
C=CCNC(=O)[C@@H]1[C@H]2C(=O)O[C@H](c3ccccc3)[C@H](c3ccccc3)N2[C@H](c2ccc(O)cc2)[C@@]12C(=O)N(C(=O)OCCOC)c1ccc(C#Cc3ccc(OC)cc3)cc12	-0.828	0.974	-0.0761	0.856	1.34	1.41	1.16	-0.374 (inactive)	0.316	-0.0994	1.55	0.342 (inactive)	0.1 (inactive)	2.6 (inactive)	2.08	2.2 (inactive)	-0.111	0.605	1.12	-0.0674
COc1ccc([Si](C)(C)[C@@H]2[C@@H](CCn3cc(CCO)nn3)O[C@]3(C(=O)N(Cc4ccc(N5C(=O)c6cccc7cccc5c67)cc4)c4ccccc43)[C@H]2C)cc1	-0.279	0.749	-0.0656	-0.0139	0.142	1.26	0.742	-3.48 (inactive)	0.299	0.154	1.51	0.0277 (inactive)	0.858 (inactive)	12.7 (active)	0.986	2.61 (inactive)	-0.0564	0.376	0.802	-0.0138
NC(=O)N1C(=O)C2C(C1=O)C1C=C(c3ccc(CO)cc3)C2C(C2CC2)N1Cc1cc2c(cc1Br)OCO2 (stereo not given)	0.567	0.778	-0.105	-0.277	-0.204	0.976	0.887	-2.01 (inactive)	0.0417	-0.0237	0.364	-0.779 (inactive)	-3.29 (inactive)	-1.32 (inactive)	1.86	1.19 (inactive)	0.0834	0.176	0.623	-0.0975
C=C(C1=CCN(S(=O)(=O)c2ccc(C)cc2)C1)[C@@H](OC(C)=O)[C@@H]1CCCN1S(=O)(=O)c1ccccc1[N+](=O)[O-]	-0.0883	-0.189	-0.05	0.487	-0.574	-0.158	0.406	-3.21 (inactive)	-0.344	-0.0994	-0.267	0.943 (inactive)	0.0893 (inactive)	1.82 (inactive)	1.2	2.89 (inactive)	-0.297	-0.305	0.127	-0.202
C=CCC(OC(C)=O)[C@@H]1[C@@H](N(Cc2cc3ccccc3o2)C(=O)c2ccc(-c3ccccc3)cc2)c2cc(OCCCO)ccc2N1C(=O)c1ccc(-c2ccccc2)cc1 (stereo not given in full)	0.218	-0.352	-0.0985	0.0925	0.11	-0.196	-0.714	-1.24 (inactive)	0.105	-0.0994	-0.527	1.13 (inactive)	0.0977 (inactive)	1.38 (inactive)	0.94	1.95 (inactive)	0.0711	-0.397	-0.402	-0.0444
CC(C)C(CO)N1C(=O)[C@@H]2[C@H]3C(=O)OCC=C[C@H]3OC23C=CCN(Cc2ccccc2)C(=O)[C@@H]13 (stereo not given in full)	-0.302	-0.438	-0.116	-0.307	-0.834	-0.72	-0.386	-0.699 (inactive)	-0.361	-0.0994	-0.462	-0.899 (inactive)	-0.742 (inactive)	-1.06 (inactive)	-1.04	2.08 (inactive)	-0.238	-0.282	-0.316	-0.287
CN(C)CCCC[C@@H]1NC(=O)[C@@H]2C[C@H](C(=O)NCCCCCNC(=O)CS)[C@H](c3cccc(OCCO)c3)N2C1=O	0.32	0.532	-0.101	0.141	0.393	0.267	1.2	0.37 (inactive)	0.19	0.259	1.07	-2.64 (inactive)	-1.81 (inactive)	-2.15 (inactive)	0.127	2.1 (inactive)	0.0494	1.62	0.162	0.186
O=C1O[C@H](c2ccccc2)[C@H](c2ccccc2)N2[C@H]1[C@@H](C(=O)NC[C@H](O)c1ccccc1)[C@]1(C(=O)Nc3ccc(C#CC4(O)CCCCCC4)cc31)[C@H]2c1ccc(O)cc1	0.0879	0.705	-0.0529	0.676	1.47	1.62	1.34	-0.0847 (inactive)	0.837	0.131	1.58	-0.307 (inactive)	-1.14 (inactive)	0.393 (inactive)	1.41	1.69 (inactive)	0.113	0.927	1.1	0.0425
C=C(C(=O)CC[C@@H](OC(C)=O)c1ccccc1OCCO)C(C)C	-0.354	-0.363	-0.133	0.664	-0.553	-0.267	-0.29	-2.13 (inactive)	-0.575	-0.0994	0.526	-6.28 (inactive)	-20.5 (active)	-2.44 (inactive)	-0.0719	1.27 (inactive)	-0.2	-0.0776	0.232	-0.249
CCCCCCC#C[Si](O[C@H](c1ccccc1)c1cn(Cc2ccccc2)nn1)(C(C)C)C(C)C	-0.331	-0.0435	0.0339	0.388	0.433	-0.0854	-0.0419	-0.494 (inactive)	0.129	0.243	0.63	-0.501 (inactive)	-1.19 (inactive)	-0.287 (inactive)	0.468	2.25 (inactive)	-0.0153	0.977	0.6	0.0334
C#CCN1C(C(=O)OCC)OC[C@H]1c1ccccc1 (stereo not given in full)	-0.551	2.59	-0.128	0.389	0.678	0.0354	-0.143	-1.77 (inactive)	-0.0006	-0.492	0.52	-1.51 (inactive)	-2.08 (inactive)	-1.95 (inactive)	3.77	1.92 (inactive)	-0.205	0.671	0.804	-0.109

Source: PubChem BioAssay
